The results in this text go back to PubChem BioAssay (NCI).

Values joined by “and” are separate entries in the source; they are usually repeats but may differ in a detail not shown here. Equal entries are not always repeated. Compounds without any hit were thinned out: in the full panel of roughly 83,000, 20% have a hit.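 Activity criterion: percent growth below 10, measured after cells in 96-well plates were exposed to a single compound concentration for 48 hours.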 Unmarked numbers belong to inactive results. Active and inactive are the calls of the source.

Some test systems named below: DU-145 prostate; K-562 leukemia; MALME-3M melanoma; MDA-MB-231 breast; RXF 393 renal; SF-268 CNS; SF-295 CNS; SF-539 CNS; UACC-257 melanoma; M14 melanoma.
Assay in all cases: NCI-60 one-dose screen, 48 h (100 = growth as untreated, 0 = no growth, -100 = all killed)
Holding throughout (settings): 10 µM unless noted

For the compound `CC[C@H](C)[C@H](NC(=O)[C@H]1CCCCN1C)C(=O)N(C)[C@H](C[C@@H](OC(C)=O)c1cccc(C(=O)N[C@@H](Cc2ccccc2)C[C@H](C)C(=O)OC)n1)C(C)C`, the growth was 2.8% (active) in the test on DU-145 prostate; 5.5% (active) with K-562 leukemia; 66.7% with MALME-3M melanoma; 2.42% (active) in the test with MDA-MB-231 breast; 13.1% in the test on RXF 393 renal; 13.9% in the test on SF-268 CNS. Moreover, the growth in the test on SF-295 CNS is 2.21% (active); in the test with SF-539 CNS, -14% (active); in the test with UACC-257 melanoma it was 47.6%; in the test on M14 melanoma it was -8.11% (active).

Regarding `CC12CCC3C(CCC4CC(O)CCC43C)C1CCC2=O` (stereo not given), the growth was 103% with DU-145 prostate; 103% in the test with K-562 leukemia; 102% with MALME-3M melanoma; 111% in the test with MDA-MB-231 breast; 133% in the test on RXF 393 renal; 116% with SF-268 CNS. Further, the growth was 94.8% with SF-295 CNS, 99.1% in the test on SF-539 CNS, -10.3% (active) in the test on UACC-257 melanoma and 98.8% in the test with M14 melanoma.

In the case of `O=Cc1cn(Cc2ccccc2)c2ccccc12`, the growth with DU-145 prostate is 108%; in the test on K-562 leukemia it was 53.3%; with MALME-3M melanoma, 127%; in the test with MDA-MB-231 breast, 92.7%; in the test on RXF 393 renal, 67.6%; with SF-268 CNS, 104%. In addition, the growth with SF-295 CNS is 99.5%; in the test with SF-539 CNS, 95.1%; with UACC-257 melanoma it was 37.8%; in the test with M14 melanoma, 117%.

On to `c1ccc2c(c1)sc1ccccc12`, for which the growth with DU-145 prostate is 110%; in the test on K-562 leukemia, 105%; with MALME-3M melanoma, 84%; with MDA-MB-231 breast, 93.8%; in the test on RXF 393 renal, 107%; in the test on SF-268 CNS, 109%. In addition, the growth with SF-295 CNS was 101%; in the test with SF-539 CNS, 93.9%; in the test with UACC-257 melanoma, 109%; with M14 melanoma it was 94%.

Regarding `C/C(=N/OC(=O)N(C)C)c1ccc(Cl)c(Cl)c1`, the growth was 121% in the test on DU-145 prostate; 120% in the test with K-562 leukemia; 115% in the test on MALME-3M melanoma; 105% in the test with MDA-MB-231 breast; 108% in the test with RXF 393 renal; 105% in the test with SF-268 CNS. Besides, the growth with SF-295 CNS is 112%; in the test with SF-539 CNS, 114%; with UACC-257 melanoma it was 97.4%; with M14 melanoma it was 113%.

As to `C=CC[PH+](c1ccccc1)c1ccccc1.C=CC[PH+](c1ccccc1)c1ccccc1.[Pt+2].[S-]c1ncccn1.[S-]c1ncccn1`, the growth was 35.5% in the test on DU-145 prostate; 5% (active) with K-562 leukemia; -10.8% (active) in the test on MALME-3M melanoma; 7.07% (active) in the test with MDA-MB-231 breast; -77.6% (active) with RXF 393 renal; 87.4% in the test with SF-268 CNS. Moreover, the growth in the test with SF-295 CNS was 84.2%; in the test with SF-539 CNS it was 60.2%; in the test with UACC-257 melanoma, 66.7%; with M14 melanoma it was 1.19% (active).

As for `C[C@]12CCc3sc(Nc4ccc(OC(F)(F)F)cc4)nc3C1=CC[C@@H]1[C@@H]2CC[C@]2(C)C(=O)CC[C@@H]12`, the growth in the test with DU-145 prostate was 66.1%; with K-562 leukemia, 8.2% (active); in the test on MALME-3M melanoma, 76.8%; with MDA-MB-231 breast it was 73.5%; in the test on RXF 393 renal it was -32.2% (active); in the test with SF-268 CNS, 68.6%. Further, the growth in the test on SF-295 CNS was -2.71% (active); in the test on SF-539 CNS it was -5.4% (active); in the test with UACC-257 melanoma, 84%; in the test with M14 melanoma, 83.9%.

`COc1cc2c(c(OC)c1OC)-c1ccc(O)cc1[C@@H](NC(C)=O)CC2`: the growth is -21.6% (active) and -35.8% (active) with DU-145 prostate; 3.22% (active) in the test with K-562 leukemia; 26.4% in the test with MALME-3M melanoma; 9.66% (active) and -7.09% (active) in the test with MDA-MB-231 breast; 26.3% and 40.5% with RXF 393 renal; 19.5% and 21% with SF-268 CNS. The growth in the test on SF-295 CNS is -13.7% (active) and -23.2% (active); in the test with SF-539 CNS, 2.98% (active) and -2.84% (active); in the test with UACC-257 melanoma it was 54.1% and 48.7%; with M14 melanoma it was 11.5% and 16.8%.

Regarding `CN1CCN(c2ccc(Cl)cc2)CC1`, the growth in the test on DU-145 prostate is 6.91% (active); with K-562 leukemia it was 70.3%; in the test with MALME-3M melanoma it was 126%; with MDA-MB-231 breast it was 105%; with RXF 393 renal it was 66.9%; with SF-268 CNS, 88.5%. Besides, the growth in the test with SF-295 CNS is 57%; in the test on SF-539 CNS it was 97.2%; with UACC-257 melanoma it was 84.4%; in the test on M14 melanoma it was 101%.

As to `Nc1ccc(P(=O)(O)O)cc1`, the growth is 119% and 107% in the test with DU-145 prostate; 110% and 104% with K-562 leukemia; 101% and 95.7% in the test on MALME-3M melanoma; 114% and 103% in the test on MDA-MB-231 breast; 117% and 102% in the test on RXF 393 renal; 113% and 107% in the test with SF-268 CNS. Also, the growth in the test with SF-295 CNS is 99.5% and 93.4%; with SF-539 CNS, 88.6% and 100%; in the test on UACC-257 melanoma, 104% and 99.2%; with M14 melanoma, 121% and 100%.

For `C[C@]12CCc3nc(-c4ccc(O)c(O)c4)sc3C1=CC[C@@H]1[C@@H]2CC[C@]2(C)C(=O)CC[C@@H]12`, the growth with DU-145 prostate was 75.3%; with K-562 leukemia it was 56%; with MALME-3M melanoma, 62.9%; in the test with MDA-MB-231 breast, 56%; in the test on RXF 393 renal it was 91.2%; in the test with SF-268 CNS, 81.5%. Also, the growth in the test with SF-295 CNS is 104%; in the test with SF-539 CNS, 56.4%; in the test on UACC-257 melanoma, 91.4%; with M14 melanoma, 63.1%.
